Cdc42 wt GTP: human Cdc42 wildtype GTP binding change, either direction; P60953; GST-Cdc42 beads, Bodipy-GTP binding, flow cytometry; actives lie on both sides; percent activity (GTP binding), % at 10 µM; 190,000 compounds, 0.2% hits; AID 761;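 active = percent activity GTP binding at least 20 points away from the 100% baseline, either down as inhibitor or up as activator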;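 also: median bead fluorescence of bound Bodipy-FL-GTP at 100 nM; below 100% means less GTP binding so inhibitor and above means activator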
Rac1 wt modul: alters GTP binding to wildtype human Rac1; P63000; GST-Rac1 beads, fluorescent GTP binding, flow cytometry; actives lie on both sides; 0 = cold GTP competed, 100 = untreated; GTP binding activity (% of control), % at 10 µM; 190,000 compounds, 0.27% hits; AID 757;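 active = GTP binding activity at least 20 points away from the 100% control level, either lower or higher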
HRas wt GTP bind: modulators of GTP binding to human HRas wildtype; P01112; AID 759; GST-Ras wt beads, Bodipy-FL-GTP binding, flow cytometry; actives lie on both sides; GTP binding activity, % at 10 µM; 190,000 compounds, 0.14% hits;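 active = GTP binding activity at least 20% away from the 100% baseline, either lowered as inhibitor or raised as activator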
Target sequence (P01112 whole entry, looked up): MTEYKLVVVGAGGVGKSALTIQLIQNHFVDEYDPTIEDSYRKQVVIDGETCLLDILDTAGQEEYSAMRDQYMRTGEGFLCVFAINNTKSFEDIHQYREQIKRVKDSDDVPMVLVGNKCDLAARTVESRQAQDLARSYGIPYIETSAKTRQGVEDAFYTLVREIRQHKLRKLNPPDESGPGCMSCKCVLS
Rab7 wt GTP bind: alters GTP binding to wildtype dog Rab7; GST-Rab7 beads, fluorescent GTP binding, flow cytometry; actives lie on both sides; untreated = 100%, excess cold GTP = 0%; GTP binding activity (percent of control), % at 10 µM; 190,000 compounds, 0.055% hits; AID 758;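 active = fluorescent GTP binding to Rab7 beads changed by at least 20 points from the 100% baseline, either direction, mostly lower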;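 also: median green fluorescence of bound Bodipy-FL-GTP per Rab7 bead population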
Rac1 mut GTP: modulators of GTP binding to human Rac1 activated mutant; P63000; AID 764; GST-Rac1 activated beads, fluorescent GTP binding, flow cytometry; actives lie on both sides; 100% means binding = to untreated wells; percent activity (GTP binding), % at 10 µM; 190,000 compounds, 0.11% hits;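 active = GTP binding at least 20 percentage points away from the 100% baseline, in either direction, so actives lie on both sides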
Rab2A wt mod: changes GTP binding to wildtype dog Rab2A, up or down. AID 760. 190,000 compounds, 0.19% hits. GTP binding activity, % at 10 µM. P61105. GST-Rab2 wt beads, Bodipy-GTP binding, flow cytometry;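 active = GTP binding activity at least 20 points away from 100%, either lowered or raised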
Numbers stand for hits. An excerpt weighted towards active compounds, which were near 0.4% of everything screened.

For O=C(c1ccc(N2CC3CC(C2)c2cccc(=O)n2C3)c([N+](=O)[O-])c1)N1CCCC1 (configuration not stated) the results were Cdc42 wt GTP inactive, Rac1 wt modul inactive, HRas wt GTP bind inactive, Rab7 wt GTP bind inactive, Rac1 mut GTP inactive and Rab2A wt mod inactive.
Screening CN(C)c1ccc(/C=C/C=C2/C(=O)NC(=O)N(c3ccccc3)C2=O)cc1 returned Cdc42 wt GTP 74, Rac1 wt modul 70, HRas wt GTP bind inactive, Rab7 wt GTP bind inactive, Rac1 mut GTP 77 and Rab2A wt mod 78.
For Cc1nc2c(=O)n(C)c(=O)nc-2n(C)n1 the results were Cdc42 wt GTP 77, Rac1 wt modul inactive, HRas wt GTP bind inactive, Rab7 wt GTP bind inactive, Rac1 mut GTP inactive and Rab2A wt mod inactive.
For C/C(=N\N1CCN(C)CC1)c1c(O)[nH]c(=O)[nH]c1=O the results were Cdc42 wt GTP inactive, Rac1 wt modul inactive, HRas wt GTP bind inactive, Rab7 wt GTP bind inactive, Rac1 mut GTP inactive and Rab2A wt mod inactive.
Cc1sc(-n2c(C)cc(C=C3C(=O)NC(=O)NC3=O)c2C)c(C#N)c1C was read as Cdc42 wt GTP inactive, Rac1 wt modul 79, HRas wt GTP bind inactive, Rab7 wt GTP bind inactive, Rac1 mut GTP 78 and Rab2A wt mod inactive.
`Cc1cc(/C=C2\C(=O)NC(=O)N(c3ccc(Cl)cc3)C2=O)c(C)n1-c1sc2c(c1C#N)CCCC2` gave Cdc42 wt GTP inactive, Rac1 wt modul inactive, HRas wt GTP bind inactive, Rab7 wt GTP bind inactive, Rac1 mut GTP inactive and Rab2A wt mod inactive.
CN1C(=O)N(C)C(=O)C2(Cc3c(ccc4ccccc34)N(C)C2)C1=O was read as Cdc42 wt GTP inactive, Rac1 wt modul inactive, HRas wt GTP bind inactive, Rab7 wt GTP bind inactive, Rac1 mut GTP 79 and Rab2A wt mod inactive.
COc1ccc(C(=O)CC2(CC(=O)c3ccc(OC)cc3)C(=O)N(C)C(=O)N(C)C2=O)cc1 was read as Cdc42 wt GTP inactive, Rac1 wt modul inactive, HRas wt GTP bind inactive, Rab7 wt GTP bind inactive, Rac1 mut GTP inactive and Rab2A wt mod inactive.

Assay outcomes from PubChem BioAssay.
